Results as given in ChEMBL document CHEMBL4513135, “CO-ADD screening of IQOG CSIS (Spain) compounds”.
Entries with a potency or affinity are not part of this list.

Key:
Staphylococcus aureus = conditions: Concentration 32 ug.mL-1; ASSAY_TEST Inhibition of Bacterial Growth; detection method Absorption (OD600); MEDIA CAMHB; plate type 384well; NBS; CORNING #3640; time 18 hr
Escherichia coli = conditions: Concentration 32 ug.mL-1; ASSAY_TEST Inhibition of Bacterial Growth; detection method Absorption (OD600); MEDIA CAMHB; plate type 384well; NBS; CORNING #3640; time 18 hr

SMILES	Inhibition (Staphylococcus aureus) [%]	Inhibition (Escherichia coli) [%]
C#CCN(Cc1ccccc1)c1nc(N)c(C#N)c(-c2ccccc2)c1C#N	11.64	-2.54
Cn1c(C(=O)O)cc2cc(OCCCC3CCN(Cc4ccccc4)CC3)ccc21	27.49	-8.76
Cl.Nc1c2c(nc3c1C(c1c(Cl)cccc1Cl)c1ccc4ccccc4c1O3)CCCC2 (stereo not drawn)	-3.18	-2.79
O=C(N/N=C/Cc1ccccc1)c1cc2ccccc2[nH]1	10.17	9.88
N#Cc1c(Cl)nc(Sc2ccccc2)c(C#N)c1-c1ccccc1	3.48	-17.27
COc1ccc(C=C2N=C(SC)N(C)C2=O)cc1	-4.46	0.92
COc1cc(C2C(C#N)=C(N)Oc3c2ccc2ccccc32)ccc1O (stereo not drawn)	50.2	-13.64
C#CCNc1ncc(C#N)c(N)n1	8.61	-16.66
Cl.N#Cc1cc(C#N)c(N2CCCC2)nc1Cl	37.39	-6.69
Cc1ccc(C2c3ccc4ccccc4c3Oc3nc4c(c(N)c32)CCCC4)cc1 (stereo not drawn)	-4.73	-12.25
CC(C(=O)O)c1c[nH]c2ccccc12 (stereo not drawn)	5.61	8.04
N#Cc1c(N)nc(NCCCCC2CCN(Cc3ccccc3)CC2)c(C#N)c1-c1ccccc1	9.74	-1.09
C#CCN(C)c1nc(N(C)CC#C)c(C#N)cc1C#N	20.85	-13.82
CC(=O)CC(=O)N1[C@@H]2C[C@H]3CCC2(CS1(=O)=O)C3(C)C	27.16	7.75
